# In PubChem BioAssay:
# “And” between values parts separate entries of the source, which are not always exact repeats. Identical values can stand only once. The source made the active and inactive calls. Cut-off read from the data, not from the text of the source, unless noted: active = parasite load remaining mostly below about 12% (no sharp cut-off); inactive = mostly above about 10%.
# Columns and labels:
# [1] = P. berghei load reduction in hepatocytes – cell-based, HepG2, luciferase luminescence, HepG2 viability, primary screen (AID 624349);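 note: 100% = mean of DMSO negative control wells on the same plate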; details: P. berghei liver stage in HepG2, luciferase luminescence, concentration not given here; parasite load remaining: stronger effect = lower value; viability: measured here: HepG2 viability without parasites
# [2] = Wnt pathway potentiators raising nuclear beta-catenin – imaging, WNT3A-conditioned medium, mouse C2C12, NPC library, primary screen (AID 1117326; in the data active = nuclear beta-catenin stimulation mostly above about 4.2%, no sharp cut-off; inactive = mostly below about 10%; note: reference of the scale not given here); details: stronger effect = higher value
# [3] = stimulators of insulin release from INS-1E, primary screen, cell-based, 5 mM glucose, NPC library (AID 1117329;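 active = compound raises insulin release from rat beta cells at 5 mM glucose, no numeric limit stated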; note: reference of the scale not given here); details: rat INS-1E insulin secretion, at 10 µM, stronger effect = higher value
# [4] = growth inhibition of GSK3B-pretreated HCT116 cells – cell-based, CellTiter-Glo, 0.2 to 20 µM (AID 1117336;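 active = compounds lowering colon cancer cell viability after pretreatment blocking the GSK3B kinase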); details: HCT116 viability after GSK3B inhibitor, at 20 µM, stronger effect = higher value
# [5] = inhibition of endothelial tube formation, primary screen, imaging, VEGF stimulated, CD31 staining, tube area, NPC library (AID 1117340;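 active = compound that reduces growth-factor-driven endothelial tube area in a mixed cell culture, no cutoff stated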); details: VEGF-stimulated ADSC/ECFC co-culture, at 10 µM, stronger effect = higher value
# [6] = GLP1 release stimulators, primary, NCI-H716, NPC library (AID 1117341;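 active = compound raises GLP1 secretion from the human gut endocrine cells, with no numeric limit stated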; note: reference of the scale not given here); details: NCI-H716 cells, at 10 µM, stronger effect = higher value
# [7] = HCT116 colon cancer cell growth inhibition, primary screen, CellTiter-Glo luminescence, NPC library (AID 1117342;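 active = compounds that lower survival of HCT116 colon cancer cells in the luminescence readout, no numeric limit stated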); details: at 20 µM (top of the series)
# [8] = reduced SW480 viability measured with CellTiter-Glo, NPC library, primary (AID 1117343;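 active = compounds that lower viability of the colon cancer cells in the luminescence readout, with no numeric limit stated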); details: CellTiter-Glo luminescence; at 20 µM (top of the series)
# [9] = NPC library primary testing for decreased DLD-1 cell viability via CellTiter-Glo (AID 1117346;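 active = compounds that lower survival of DLD-1 colon cancer cells in the luminescence readout, no cutoff given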); details: DLD-1 viability, CellTiter-Glo luminescence; at 20 µM (top of the series)
# [10] = biological target: 6-phosphogluconate dehydrogenase, decarboxylating (Homo sapiens) (UniProt P52209); assay: inhibition of human phosphogluconate dehydrogenase – biochemical, recombinant enzyme, NADPH absorbance, primary screen (AID 1159550;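 active = at least 20% inhibition of 6-phosphogluconate dehydrogenase activity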); details: recombinant 6PGD, NADPH absorbance 341 nm; at 10 µM; stronger effect = higher value
# Chain of 6-phosphogluconate dehydrogenase, decarboxylating (Homo sapiens) (P52209 whole entry, looked up): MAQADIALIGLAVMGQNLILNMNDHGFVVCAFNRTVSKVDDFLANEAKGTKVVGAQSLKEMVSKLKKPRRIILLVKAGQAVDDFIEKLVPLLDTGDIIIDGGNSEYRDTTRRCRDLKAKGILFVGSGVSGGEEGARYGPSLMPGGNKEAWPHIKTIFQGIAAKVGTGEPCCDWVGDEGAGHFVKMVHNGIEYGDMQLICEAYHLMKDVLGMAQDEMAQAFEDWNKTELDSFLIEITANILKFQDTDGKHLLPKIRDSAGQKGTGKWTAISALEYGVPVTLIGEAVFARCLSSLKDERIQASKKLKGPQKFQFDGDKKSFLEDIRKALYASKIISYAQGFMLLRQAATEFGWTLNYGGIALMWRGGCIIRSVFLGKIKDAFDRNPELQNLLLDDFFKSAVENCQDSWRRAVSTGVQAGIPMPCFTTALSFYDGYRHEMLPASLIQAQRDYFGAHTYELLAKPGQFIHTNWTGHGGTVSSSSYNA
Structure (SMILES),parasite load remaining [1],viability [1],nuclear beta-catenin stimulation ([2]; at 10 µM),"nuclear beta-catenin stimulation ([2]; stimulation, at 2 µM)",insulin secretion stimulation [3],viability decrease [4],tube area decrease [5],GLP1 secretion stimulation [6],inhibition of viability [7],viability decrease (inhibition) [8],viability decrease (inhibition) [9],inhibition [10]
CCn1cc(C(=O)O)c(=O)c2cnc(N3CCNCC3)nc21,87.7% (inactive) and 144% (inactive),98.7% and 73%,1.9% (inactive),4.3%,1.5% (inactive),-23.1% (inactive),0.7% (inactive),-1.8% (inactive),-0.3% (inactive),-4.5% (inactive),-15.1% (inactive),6.84% (inactive)
O=C(O)c1cn(-c2ccc(F)cc2)c2cc(N3CCNCC3)c(F)cc2c1=O,63.8% (inactive) and 65.5% (inactive) and 24.1% (inactive),92.7% and 132% and 71%,0.8% (inactive),2.8%,0.8% (inactive),28.3% (inactive),-4.3% (inactive),-2.6% (inactive),29.7% (inactive),-14.9% (inactive),-10.5% (inactive),0.148% (inactive)
CN(C)CCc1c[nH]c2ccc(CS(=O)(=O)N3CCCC3)cc12,135% (inactive),87.9%,1.7% (inactive),1.6%,2.7% (inactive),-11% (inactive),8.7% (inactive),1.2% (inactive),1.33% (inactive),28.9% (inactive),-7.1% (inactive),-1.67% (inactive)
CCOC(=O)OC(C)OC(=O)[C@@H]1N2C(=O)[C@@H](NC(=O)[C@H](N)c3ccccc3)[C@H]2SC1(C)C (stereo partly drawn),83% (inactive) and 78.3% (inactive),104% and 79.2%,1.2% (inactive),2.5%,0.3% (inactive),-28.2% (inactive),5.9% (inactive),-3.1% (inactive),-1.7% (inactive),-35.9% (inactive),-10.2% (inactive),-1.65% (inactive)
OC[C@H]1O[C@@H](O[C@@H]2[C@@H](CO)O[C@](O)(CO)[C@H]2O)[C@H](O)[C@@H](O)[C@H]1O,106% (inactive) and 22.7% (inactive),76.4% and 96.6%,2.4% (inactive),1.6%,0.5% (inactive),-11.1% (inactive),-2.5% (inactive),0.8% (inactive),10% (inactive),86.9% (active),-4.2% (inactive),0.0837% (inactive)
N[C@@H](CCC(=O)N[C@@H](CS)C(=O)NCC(=O)O)C(=O)O,31.4% (inactive),68.2%,-1% (inactive),4%,-0.3% (inactive),-46.1% (inactive),16.9% (inactive),-3.8% (inactive),5.53% (inactive),8.1% (inactive),-4.3% (inactive),0.532% (inactive)
Cn1c([N+](=O)[O-])cnc1COC(N)=O,74.3% (inactive) and 117% (inactive) and 35.4% (inactive),101% and 70.6% and 91.7%,0.1% (inactive),0.6%,-4.5% (inactive),-8.4% (inactive),6.2% (inactive),0.7% (inactive),-2.4% (inactive),-4.9% (inactive),-13.8% (inactive),-20.2% (inactive)
CC(=O)Nc1ccc(O)cc1,99.6% (inactive) and 108% (inactive) and 46.1% (inactive),106% and 78.8% and 112%,-0.4% (inactive),-0.2%,-0.1% (inactive),9.25% (inactive),-15.2% (inactive),1.9% (inactive),1.2% (inactive),34.3% (inactive),3.3% (inactive),13.8% (inactive)
CCC(=O)c1c(O)cc(O)cc1O,100% (inactive),70.3%,1.8% (inactive),2%,3.7% (inactive),-16.4% (inactive),4.6% (inactive),-2% (inactive),21.1% (inactive),21.5% (inactive),2.4% (inactive),8.94% (inactive)
O=C1c2cccc(O)c2C(=O)c2c(O)cccc21,32.6% (inactive),96.2%,-0.6% (inactive),8.2%,-2.2% (inactive),21.4% (inactive),6% (inactive),0% (inactive),21.9% (inactive),52.4% (active),9.7% (inactive),-6.73% (inactive)
CO[C@]12C[C@@H](COC(=O)c3cncc(Br)c3)CN(C)[C@@H]1Cc1cn(C)c3cccc2c13,,,0.8% (inactive),2.5%,8.2% (inactive),8.4% (inactive),0.8% (inactive),7.1% (inactive),43.7% (inactive),76.9% (active),23.6% (inactive),6.31% (inactive)
O=C(O)c1ccc(S(=O)(=O)N(Cl)Cl)cc1,101% (inactive) and 53.6% (inactive),75.7% and 97.7%,0.3% (inactive),1.7%,1.2% (inactive),-8.9% (inactive),-29.4% (inactive),0% (inactive),8.13% (inactive),16.9% (inactive),-6.9% (inactive),13.4% (inactive)
CCCCC1(COC(=O)CCC(=O)O)C(=O)N(c2ccccc2)N(c2ccccc2)C1=O,87.9% (inactive),101%,6.3% (inactive),4.7%,2.3% (inactive),10.8% (inactive),-1.7% (inactive),-1.7% (inactive),0.4% (inactive),-17.1% (inactive),9.4% (inactive),-3.37% (inactive)
Cc1cc(=O)[nH]c(=S)[nH]1,70.4% (inactive),92%,-1.2% (inactive),-0.4%,-0.5% (inactive),0.65% (inactive),-25.4% (inactive),1.6% (inactive),-2.3% (inactive),11.6% (inactive),0.15% (inactive),-2.01% (inactive)
O=C(O)P(=O)(O)O,127% (inactive) and 15.8% (inactive),69.2% and 92.6%,0.2% (inactive),-0.8%,0.5% (inactive),-27.7% (inactive),0.7% (inactive),-0.4% (inactive),-5.05% (inactive),2.3% (inactive),-16.6% (inactive),-6.34% (inactive)
Nc1ccc(N=Nc2ccccc2)c(N)n1,122% (inactive) and 140% (inactive) and 51.9% (inactive),90.8% and 67.3% and 81.9%,5.9% (inactive),3.5%,0.5% (inactive),43.4% (inactive),36.8% (inactive),-4.7% (inactive),29% (inactive),31.9% (inactive),16% (inactive),3.23% (inactive)
CCC(Cc1c(I)cc(I)c(N)c1I)C(=O)O (stereo not drawn),85.1% (inactive) and 170% (inactive) and 66.3% (inactive),78.9% and 86.3% and 103%,1.2% (inactive),-1.1%,0.8% (inactive),-70.8% (inactive),4% (inactive),1.8% (inactive),7.7% (inactive),18.6% (inactive),-5.3% (inactive),-0.317% (inactive)
CN(C)c1ccc(C(=C2C=CC(=[N+](C)C)C=C2)c2ccc(N(C)C)cc2)cc1,-0.57% (inactive) and -0.18% (inactive),16.5% and 0%,1% (inactive),28.6%,-0.2% (inactive),104% (active),108% (active),-16% (inactive),103% (active),146% (active),106% (active),5.37% (inactive)
Cc1cc(C)nc(NS(=O)(=O)c2ccc(N)cc2)n1,78.5% (inactive) and 292% (inactive) and 25.7% (inactive),96.6% and 70.6% and 93.3%,0.2% (inactive),0.2%,0.4% (inactive),-0.3% (inactive),-24.8% (inactive),1.6% (inactive),-12.6% (inactive),35.5% (inactive),6.75% (inactive),1.62% (inactive)
COc1ccc(CN(CCN(C)C)c2ncccn2)cc1,161% (inactive) and 52.7% (inactive),86.2% and 91.9%,1.3% (inactive),2.3%,1.5% (inactive),-26.6% (inactive),5% (inactive),4.9% (inactive),14.6% (inactive),4.3% (inactive),-22.1% (inactive),0.837% (inactive)
Nc1nccs1,56.3% (inactive),97.8%,-1.6% (inactive),0.3%,-0.1% (inactive),12.4% (inactive),5.4% (inactive),-1% (inactive),25.5% (inactive),66.3% (active),10% (active),5.79% (inactive)
C/C=C(/C(=C/C)c1ccc(O)cc1)c1ccc(O)cc1,99.8% (inactive) and 85.1% (inactive) and 15.2% (inactive),93.2% and 76.6% and 68.2%,20.4% (inactive),2.2%,-1.9% (inactive),101% (active),49.5% (active),34.7% (active),101% (active),123% (active),102% (active),15.9% (inactive)
CCCCCCOc1ccccc1C(N)=O,151% (inactive),88.6%,2.2% (inactive),-1%,-0.6% (inactive),-31.8% (inactive),-2.6% (inactive),-2.8% (inactive),19.5% (inactive),36.2% (inactive),11.6% (inactive),-1.25% (inactive)
Cn1c(=O)c2c(ncn2CCO)n(C)c1=O,29.7% (inactive) and 108% (inactive),47.6% and 91.1%,2.5% (inactive),1.4%,1.4% (inactive),15.8% (inactive),-12.3% (inactive),-0.6% (inactive),-8% (inactive),-1.2% (inactive),-21.2% (inactive),-5.12% (inactive)
O=c1oc2c(O)c(O)cc3c(=O)oc4c(O)c(O)cc1c4c23,130% (inactive),65.1%,-1.4% (inactive),2.3%,-0.1% (inactive),24.7% (inactive),58% (active),-2.3% (inactive),19.7% (inactive),75.1% (active),30.7% (inactive),-6.65% (inactive)
